About 83,000 compounds went through this panel and 20% of them were active in at least one assay; those are over-represented in the sample as a whole.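 Activity criterion: percent growth below 10, measured after cells in 96-well plates were exposed to a single compound concentration for 48 hours.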 Unmarked numbers belong to inactive results. The source made the active and inactive calls.
What was measured:
Experiment in all cases: NCI-60 one-dose screen, 48 h (100 = growth as untreated, 0 = no growth, -100 = all killed)
Settings in all cases: 10 µM unless noted
NCI-H23 lung = test system: NCI-H23 lung
NCI-H226 lung = test system: NCI-H226 lung
NCI-H322M lung = test system: NCI-H322M lung
HOP-62 NSCLC = test system: HOP-62 NSCLC
NCI-H460 lung = test system: NCI-H460 lung
HOP-92 NSCLC = test system: HOP-92 NSCLC
NCI-H522 lung = test system: NCI-H522 lung
A549/ATCC NSCLC = test system: A549/ATCC NSCLC
786-0 renal = test system: 786-0 renal
COLO 205 colon = test system: COLO 205 colon

Row | SMILES | growth (NCI-H23 lung) | growth (NCI-H226 lung) | growth (NCI-H322M lung) | growth (HOP-62 NSCLC) | growth (NCI-H460 lung) | growth (HOP-92 NSCLC) | growth (NCI-H522 lung) | growth (A549/ATCC NSCLC) | growth (786-0 renal) | growth (COLO 205 colon)
1 | O=C(Nc1ccc(NC(=O)c2cc(=O)[nH]c3ccccc23)cc1)Nc1cccc(Cl)c1 | 87.9% | 70% | 80.2% | 66.2% | 86.3% | 81.1% | 84.6% | 93.5% | 98.3% | 90.1%
2 | Cc1nc(N)nc(N[C@@H](C)c2nc3cccc(NCc4ccc(C(=O)NO)cc4)c3c(=O)n2-c2ccccc2)n1 | 63.9% | 81% | 80.1% | 75.1% | 76.3% | 50.1% | 35.3% | 90.5% | 93.9% | 47.3%
3 | O=C(Nc1ccc(Cl)cc1)c1cc(NCc2cc(O)ccc2O)ccc1O | 93.2% | 95.2% | 94.9% | 102% | 98.7% | 80.4% | -59.7% (active) | 80.7% | 95.6% | 105%
4 | CN(C)c1ccc(C2C(C#N)=C(/N=C/c3ccccc3)Oc3c2ccc2ccccc32)cc1 (stereo not given) | 80.9% | 55.5% | 98.5% | 51.2% | 51.3% | 59.8% | 36.4% | 71.4% | 89% | 116%
5 | COc1cc(/C(C)=C(\c2ccc(Cl)cc2)c2ccc(OCCN(C)C)cc2)ccc1F | 76.5% | 91% | 69% | 87.6% | 7.61% (active) | 44.6% | 80.2% | 63.4% | 65.7% | -33.8% (active)
6 | N#Cc1cc(-c2nc3ccccc3s2)c(=O)n(NS(=O)(=O)c2ccccc2)c1N | 102% | 85.7% | 108% | 90.1% | 106% | 104% | 94.2% | 117% | 106% | 122%
7 | COc1cc2c(=O)n(CCN(C)C)c3c4cc5c(cc4ccc3c2cc1OC)OCO5 | -20.7% (active) | -97.6% (active) | -15.7% (active) | -5.77% (active) | -31.6% (active) | -9.74% (active) | -37.9% (active) | -84.9% (active) | -58.7% (active) | -56.3% (active)
8 | C=C(C)[C@@H]1CC[C@]2(C(=O)N[C@H](CO)Cc3ccccc3)CC[C@]3(C)[C@H](CC[C@@H]4[C@@]5(C)CCCNC(C)(C)[C@@H]5CC[C@]43C)[C@@H]12 | -71.9% (active) | -55.7% (active) | -86% (active) | -86.2% (active) | -86.2% (active) | -88.5% (active) | -79.2% (active) | -83.1% (active) | -90.7% (active) | -83.4% (active)
9 | O=C(/C=C(O)/C=C/c1ccc(SC(F)(F)F)cc1)/C=C/c1ccc(SC(F)(F)F)cc1 | 83.2% | 100% | 102% | 101% | 91.1% | 93% | 93.7% | 95.4% | 87.2% | 114%
10 | CC(C)=CCC[C@](C)(O)[C@H]1CC[C@]2(C)[C@@H]1CC[C@@H]1[C@@]3(C)C/C(=C/c4ccccc4)C(=O)C(C)(C)[C@@H]3CC[C@]12C | 84.7% | 93.7% | 93.7% | 92.2% | 91.1% | 78.8% | 77.9% | 85.1% | 92.2% | 99.9%
11 | CCN(CC)c1ccc(/C=N/NC(=O)CSc2nc3ccccc3c(=O)n2Cc2ccc(S(N)(=O)=O)cc2)c(O)c1 | 39.6% | 31.1% | 27.1% | 21.2% | 6.78% (active) | 58.4% | -26.1% (active) | 29% | 32.6% | -2.18% (active)
12 | CCN1C(=O)N(CC)C2Nn3c(s/c(=C\c4ccc(OC)cc4)c3=O)=NC21 (stereo not given) | 76.3% | 85.1% | 82.6% | 55.8% | 32.2% | 75.4% | 12.2% | 50.7% | 34.6% | 31.7%
13 | CCOC(=O)Oc1c(OC)cc(C(=O)c2ccc(OC)c(O)c2OC)cc1OC | 37.8% | 54.9% | 46.1% | 24% | 8.66% (active) | 48.3% | 24% | 25.7% | 21.2% | 89.6%
14 | O=c1ccc(-c2nc(N3CCOCC3)c3ccccc3n2)c[nH]1 | 93.9% | 91.7% | 92.3% | 99.6% | 103% | 103% | 98.9% | 97% | 97.1% | 106%
15 | C=C1C(=O)O[C@H]2[C@H]1CC/C(CNC(=O)C(C)c1ccc(CC(C)C)cc1)=C\CC[C@@]1(C)O[C@@H]21 (stereo not given in full) | 51.4% | 75.1% | 72.3% | 60% | 36.2% | -19.1% (active) | 7.53% (active) | 42.2% | -86% (active) | -34.8% (active)
16 | N/C(=N\C(N)=N\c1nc2ccccc2s1)c1ccnc(Br)c1 | 44.5% | 60.1% | 97.4% | 29.8% | 16.4% | 47% | 9.9% (active) | 61.3% | 32.2% | 21.4%
17 | C#CCNC(=O)c1cccc2c1cc(C)n2-c1nc2c(c(NCc3ccccc3)n1)CCCC2 | -42.8% (active) | -67.1% (active) | -4.53% (active) | -6.14% (active) | -30.8% (active) | -61% (active) | -25.8% (active) | -29.5% (active) | -48.4% (active) | -46.4% (active)
18 | Cc1ccc(S(=O)(=O)Nn2c3c(cc(-c4nc5ccccc5s4)c2=O)CCCCCC3)cc1 | 94.8% | 76.6% | 100% | 94.9% | 104% | 85.4% | 89.1% | 101% | 101% | 119%
19 | Cc1cc(C(=O)/C=C/c2ccc[nH]2)ccc1-n1ccc(C(F)(F)F)n1 | 89.5% | 89.8% | 97.5% | 106% | 98.9% | 104% | -9.61% (active) | 84.9% | 48.7% | 115%
20 | C=CCN1C(=O)/C(=C/C(=O)OC)S/C1=N\NC(=O)c1cc2ccc1/C=C\c1ccc(cc1)/C=C\2 | 88.2% | 87.5% | 97.1% | 107% | 102% | 81.4% | 60.7% | 94.8% | 91.2% | 110%
21 | C=C1C(=O)O[C@H]2[C@H]1CC/C(COC(=O)NCc1c[nH]c3ccc(Cl)cc13)=C\CC[C@@]1(C)O[C@@H]21 | 34.8% | 6.61% (active) | 76.2% | 60.5% | 18% | -35.7% (active) | -90.4% (active) | 55.8% | -61.8% (active) | -59.3% (active)
22 | CCN(c1ccccc1)S(=O)(=O)c1cc([N+](=O)[O-])ccc1Cl | 80.2% | 36.4% | 73.3% | 105% | 106% | 49.9% | 23.7% | 102% | 97.4% | 129%
23 | COc1cc(NC(C)CCCNC(=O)CCC(=O)NCCCNCCCCCCCCNCCCNC(=O)CCC(=O)NCCCC(C)Nc2cc(OC)cc3cccnc23)c2ncccc2c1 (stereo not given) | 54.4% | 44.5% | 32.9% | 85.2% | 87.4% | 54.2% | 47.3% | 63% | 92.6% | 14.7%
24 | COc1cc(-c2cc(-c3ccc(N(C)C)cc3)nc(N3CCOCC3)c2C#N)cc(OC)c1OC | 60% | 19.9% | 35.8% | -36.8% (active) | 15.2% | 4.13% (active) | 0.156% (active) | 26.9% | -38.5% (active) | 19.9%
25 | COc1ccc(OC)c(-c2cc(-c3ccc(Cl)cc3)c3c(N)c(C(=O)c4ccc(Cl)cc4)sc3n2)c1 | 91.4% | 96.1% | 93.6% | 81.3% | 105% | 90.9% | 86.1% | 97.3% | 97.3% | 110%
26 | O=C1Nc2cc(-c3cccc(O)c3)ccc2/C1=C/c1ccc[nH]1 | 4.68% (active) | 73.9% | 21.8% | 14% | 4.52% (active) | 30.9% | 3.76% (active) | 17.7% | 15% | 83.7%
